Reference: PubChem BioAssay
The source made the active and inactive calls.

Molecular target: Luciferin 4-monooxygenase (Photinus pyralis) (UniProt P08659)
Assay: inhibition of purified Photinus pyralis luciferase – biochemical, luminescence, purified enzyme, 2006 set, primary screen (AID 1141);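 further: cell-free assay with purified firefly luciferase at 100 ng per well in PBS; test concentration not given here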
Settings: purified firefly luciferase, SteadyGlo luminescence, 30 min; higher = more signal, called active from +8 up or from −8 down

Sequence of Luciferin 4-monooxygenase (Photinus pyralis) (P08659 whole entry, looked up): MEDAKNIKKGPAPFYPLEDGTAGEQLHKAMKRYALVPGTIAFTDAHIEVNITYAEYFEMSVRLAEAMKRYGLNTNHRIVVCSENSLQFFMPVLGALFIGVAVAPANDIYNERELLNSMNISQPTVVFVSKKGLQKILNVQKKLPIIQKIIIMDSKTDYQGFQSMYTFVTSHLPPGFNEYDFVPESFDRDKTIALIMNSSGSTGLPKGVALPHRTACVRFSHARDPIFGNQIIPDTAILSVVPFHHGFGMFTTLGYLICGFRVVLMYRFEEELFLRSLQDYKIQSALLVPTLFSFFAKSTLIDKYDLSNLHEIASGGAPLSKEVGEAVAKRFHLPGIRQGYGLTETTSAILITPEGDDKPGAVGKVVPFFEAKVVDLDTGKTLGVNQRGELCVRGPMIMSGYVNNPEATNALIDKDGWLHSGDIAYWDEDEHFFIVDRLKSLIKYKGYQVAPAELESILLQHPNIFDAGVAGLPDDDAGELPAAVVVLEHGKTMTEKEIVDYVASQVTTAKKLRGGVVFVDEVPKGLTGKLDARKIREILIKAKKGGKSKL

z-score, inactive:
CCCC=C(CCC)[C@@H](NS(=O)(=O)c1cccc(C(F)(F)F)c1)c1ccc(C(=O)OC)cc1 2.82, NC(=O)[C@H]1[C@@H]2C(=O)O[C@@H](c3ccccc3)[C@@H](c3ccccc3)N2[C@@H](c2ccc(O)cc2)[C@]12C(=O)Nc1ccc(C#CCCO)cc12 -0.0824, O=C(O)[C@@H]1Cc2c([nH]c3ccccc23)[C@@H](c2ccccc2)N1 -0.0866, COc1cc2c(cc1OC)CN(C(=O)[C@@H]1[C@H]3C(=O)O[C@H](c4ccccc4)[C@H](c4ccccc4)N3[C@H](c3ccccc3OCCO)[C@@]13C(=O)Nc1ccccc13)CC2 -1.38, CCCC=C(CCC)[C@@H](NS(=O)(=O)c1ccc(-c2ccccc2)cc1)c1ccc(C(=O)OC)cc1 1.67, O=C/C=C/c1ccccc1Cl -2.21, [N-]=[N+]=NCc1ccccc1[C@H]1OC(c2ccc(OCCCO)cc2)=N[C@@]1(Cc1ccccc1N=[N+]=[N-])C(=O)NCc1ccccc1 -1.17, O=C1c2ccccc2[C@](Cc2ccccc2I)(C(=O)O)[C@H](c2ccc(CO)cc2)N1C1CCCCC1 -0.757, C=CCC(OC(C)=O)[C@@H]1[C@@H](N(Cc2cc3ccccc3o2)C(=O)Cc2ccc(F)cc2)c2cc(OCCCO)ccc2N1C(=O)c1ccc(-c2ccccc2)cc1 (some centres undefined) -1.06
